Test results: PubChem BioAssay
Records with an inconclusive call do not appear. Activity calls are given as the source filed them. Rule as the data show it, unless noted: active = inhibition above about 30%; inactive = the rest.

How the values were obtained:
[1] = reducers of endogenous Her2 protein level, primary screen, SKBR3 breast tumor cells, AlphaScreen, ATP viability (AID 461;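 active = Her2 level under about 52% in both replicate screens, with viability over 70% of control, limit read from the data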;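 as to Her2 level: lower value means less Her2 protein in the cells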;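 as to viability: percent of carrier control wells set as 100% viability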); settings: 18-24 h, measured here: SKBR3 viability, ATP luminescence, at 10 µM
[2] = target: Receptor tyrosine-protein kinase erbB-2 (Homo sapiens) (UniProt P04626); experiment: as above; settings: 18-24 h, at 10 µM, stronger effect = lower value
[3] = SK-BR-3 cell growth inhibitors, pilot screen, 24 h, human (AID 572;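 active = viability at or below 10% of carrier control in both of two separate runs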;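 also: compound exposure lasted between 18 and 24 h rather than exactly 24 h; 100% = carrier-treated control wells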); settings: SK-BR-3 viability, CellTiter-Glo luminescence, at 10 µM, stronger effect = lower value
[4] = HUVEC growth inhibition – cell-based, human, primary screen (AID 575;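 active = viability at or below 30% in both replicate assays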;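 also: 100% = median of untreated cell wells with 0.1% DMSO on each plate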); settings: HUVEC proliferation, CellTiter-Glo luminescence, 72 h; at 10 µM; stronger effect = lower value
[5] = growth inhibitors of H69AR lung tumor, primary screen, human, duplicate replicates (AID 580;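 active = viability at or under a set limit in both replicates, limit being median viability minus 3 SD, cut at about 48% in these data, passing the limit was not always enough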;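 also: 100% = mean luminescence of untreated wells and 0% = no signal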); settings: H69AR lung tumor cells viability, ATP luminescence, 72 h; at 10 µM; stronger effect = lower value
[6] = reversal of MRP1-mediated doxorubicin resistance, pilot screen, H69AR cells, doxorubicin co-treatment (AID 601;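 active = viability loss from added drug above about 55%, and viability with drug at most 40%, in both replicates, limit read from the data, passing the limit was not always enough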); settings: CellTiter-Glo, 72 h, at 10 µM; for differential viability (reversal): stronger effect = higher value
[7] = 384-well plate pilot, post-Golgi transport modulator project, inhibition of yeast transport mutant growth (AID 636; in the data active = inhibition above about 31%); settings: absorbance 615 nm, about 18 h, stronger effect = higher value
[8] = growth suppression of yeast trafficking mutant, preliminary HTS, modulators of trafficking downstream of Golgi apparatus project, 1536-format plate, OD 615 nm (AID 637); settings: yeast transport mutant growth, absorbance 615 nm, 18 h; stronger effect = higher value
[9] = OD615 S. cerevisiae growth inhibition, permissive medium, pilot counter-assay, permissive growth control for S. cerevisiae lifespan shortening project (AID 705;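 active = growth inhibition above 25% in both replicates, a cutoff set 3 SD above the mean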); settings: OD615, 24 h, at 10 µM, stronger effect = higher value
[10] = Restrictive medium S. cerevisiae growth inhibition, OD615, pilot screen of yeast lifespan reduction project, restrictive growth control (AID 706;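 active = growth inhibition above a set limit, 3 SD over mean compound inhibition, in both replicates, cut at about 43% in these data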;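 also: modified DeaD lifespan yeast strain shifted to restrictive glucose medium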); settings: OD615, 48 h, at 10 µM, stronger effect = higher value
[11] = viability gain of MRP-1-high H69AR cells under doxorubicin, pilot screen, MRP-1 activator project, CellTiter-Glo, duplicate (AID 807;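 active = viability increase at or above a cutoff of the median across tested compounds plus 3 SD, cut at about 8.5% in these data, passing the limit was not always enough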;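 also: compound pretreatment 18-22 h then 72 h combined with doxorubicin; 0% = doxorubicin alone and 100% = vehicle without doxorubicin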); settings: H69AR viability with doxorubicin, CellTiter-Glo luminescence; at 10 µM; stronger effect = higher value
[12] = growth suppression of beta-catenin knockout HCT116, pilot screen, human colon tumor cells (AID 823;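 active = cell viability at or below a set limit in both duplicate runs, the limit being the all-compound median minus 4 SD, cut at about 23% in these data, passing the limit was not always enough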;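 also: 0% = wells killed by 20 µM Hyamine and 100% = untreated DMSO cell wells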); settings: CellTiter-Glo, 60 h, at 10 µM, stronger effect = lower value
[13] = growth suppression of PTEN-deleted HCT116, pilot screen, cell-based, HCT116 clonal line, CellTiter-Glo (AID 824;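 active = viability at or below 27.92% in each of two runs, the all-compound median minus 4 SD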;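 also: 0% = 20 µM Hyamine control and 100% = vehicle cell control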); settings: 60 h, at 10 µM, stronger effect = lower value
[14] = inhibitors of the yeast RAM network, pilot screen, dse1pr::URA3 reporter, 5-FOA selection (AID 869;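 active = inhibition over a set limit, the all-compound mean plus 3 SD, in both replicate runs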;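 also: 0% = DMSO wells with no growth and 100% = 10 µM 1-NA-PP1 with full growth; RAM network block rescues cells from 5-FOA so hits raise OD615 growth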); settings: S. cerevisiae dse1pr::URA3 5-FOA growth, OD615, 2 d; at 10 µM; stronger effect = higher value; strain carries analog-sensitive mutant Cbk1 kinase
[15] = RAM signaling pathway blockade in yeast – S. cerevisiae, Pdr1DBD-CYC8 efflux-inhibited sensitized strain, primary screen (AID 1298;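 active = RAM network inhibition above 8.4% in each of two replicates, 3 SD over the compound average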;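 also: 0% = DMSO untreated cells without growth and 100% = 10 µM 1-NA-PP1 full growth; higher means more yeast growth rescued from 5-FOA killing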); settings: S. cerevisiae cbk1-as DSE1-URA3 strain, 5-FOA growth OD615, 2 d; at 50 µM; stronger effect = higher value
[16] = H69AR cells + 2 uM doxorubicin, measured here: viability with 2 uM doxorubicin, stronger effect = lower value
[17] = H69AR cells, compound alone cytotoxicity

Sequence of Receptor tyrosine-protein kinase erbB-2 (Homo sapiens) (P04626 whole entry, looked up): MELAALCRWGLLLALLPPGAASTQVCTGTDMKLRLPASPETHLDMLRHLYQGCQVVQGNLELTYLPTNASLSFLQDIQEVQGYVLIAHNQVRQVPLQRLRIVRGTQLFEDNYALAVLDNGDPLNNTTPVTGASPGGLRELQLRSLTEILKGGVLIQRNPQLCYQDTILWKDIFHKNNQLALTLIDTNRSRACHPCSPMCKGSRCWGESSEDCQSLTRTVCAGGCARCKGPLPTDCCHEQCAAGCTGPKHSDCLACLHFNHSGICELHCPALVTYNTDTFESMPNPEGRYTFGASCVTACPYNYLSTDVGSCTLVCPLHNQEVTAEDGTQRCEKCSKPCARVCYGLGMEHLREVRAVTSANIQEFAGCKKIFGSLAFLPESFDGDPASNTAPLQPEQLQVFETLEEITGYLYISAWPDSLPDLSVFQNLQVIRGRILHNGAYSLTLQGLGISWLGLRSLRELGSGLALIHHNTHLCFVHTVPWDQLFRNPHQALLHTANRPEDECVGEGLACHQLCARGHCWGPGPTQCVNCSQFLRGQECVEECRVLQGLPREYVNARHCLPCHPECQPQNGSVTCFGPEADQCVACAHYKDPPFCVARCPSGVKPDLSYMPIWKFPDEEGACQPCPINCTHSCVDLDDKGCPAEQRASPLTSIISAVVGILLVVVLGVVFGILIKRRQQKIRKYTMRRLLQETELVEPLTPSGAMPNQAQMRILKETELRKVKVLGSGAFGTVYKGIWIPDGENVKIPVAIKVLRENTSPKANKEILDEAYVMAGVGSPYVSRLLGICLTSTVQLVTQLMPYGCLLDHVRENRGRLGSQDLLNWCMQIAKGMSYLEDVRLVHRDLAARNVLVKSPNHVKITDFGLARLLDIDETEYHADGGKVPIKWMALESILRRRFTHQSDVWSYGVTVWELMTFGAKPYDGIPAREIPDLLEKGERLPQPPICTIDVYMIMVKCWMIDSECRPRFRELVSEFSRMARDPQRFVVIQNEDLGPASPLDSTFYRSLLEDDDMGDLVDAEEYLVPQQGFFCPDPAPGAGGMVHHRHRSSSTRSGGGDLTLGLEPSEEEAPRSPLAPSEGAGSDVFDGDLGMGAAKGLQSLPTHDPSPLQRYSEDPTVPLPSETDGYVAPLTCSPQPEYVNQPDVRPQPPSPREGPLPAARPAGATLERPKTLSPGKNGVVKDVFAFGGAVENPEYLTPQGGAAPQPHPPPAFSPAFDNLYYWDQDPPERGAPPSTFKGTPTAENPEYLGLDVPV

Cc1ccc(NC(=O)c2cc(-c3ccc(C)o3)nc3ccccc23)nc1
5.45%: viability [6, 16]
active: viability [5] 4.86%
80%: viability [1]
4.86%: viability [6, 17]
inactive: Her2 level [2] 74% | viability [3] 80% | viability [4] 73% | differential viability (reversal) ([6]; H69AR cells + 2 uM doxorubicin) -0.595% | inhibition [7] -7.43% | inhibition [8] -0.82% | growth inhibition [9] 3.23% | growth inhibition [10] -2.09% | viability increase [11] -4.08% | viability [12] 78.6% | viability [13] 84.2% | inhibition [14] 1.21% | RAM network inhibition [15] 0.74%

Cc1nc2sc(C(c3cccs3)N3CC(C)CC(C)C3)c(O)n2n1 (stereo not given)
95.2%: viability [6, 17]
89.5%: viability [1]
inactive: Her2 level [2] 92% | viability [3] 89.5% | viability [4] 108% | viability [5] 95.2% | differential viability (reversal) ([6]; H69AR cells + 2 uM doxorubicin) 1.38% | inhibition [7] -0.27% | inhibition [8] 8.85% | growth inhibition [9] -11.2% | growth inhibition [10] -10.1% | viability increase [11] -2.1% | viability [12] 107% | viability [13] 95.2% | inhibition [14] 1.53% | RAM network inhibition [15] 5.64%
93.8%: viability [6, 16]

CCC(C)NC(=O)C1c2cc(OC)c(OC)cc2C(=O)N(C)C1c1ccc(OC)cc1 (stereo not given)
96%: viability [1]
108%: viability [6, 17]
inactive: Her2 level [2] 90% | viability [3] 96% | viability [4] 108% | viability [5] 108% | differential viability (reversal) ([6]; H69AR cells + 2 uM doxorubicin) 10.2% | inhibition [7] -8.77% | inhibition [8] -10.2% | growth inhibition [9] -5.75% | growth inhibition [10] -9.85% | viability increase [11] -1.38% | viability [12] 96% | viability [13] 95.3% | inhibition [14] 0.92% | RAM network inhibition [15] 0.81%
97.6%: viability [6, 16]

O=C(CN1CCN(Cc2ccccc2F)C1=O)NCc1cccnc1
107%: viability [6, 17]
94.5%: viability [1]
inactive: Her2 level [2] 94.5% | viability [3] 94.5% | viability [4] 108% | viability [5] 107% | differential viability (reversal) ([6]; H69AR cells + 2 uM doxorubicin) 17% | inhibition [7] -3.87% | inhibition [8] -1.97% | growth inhibition [9] 2.81% | growth inhibition [10] 6.51% | viability increase [11] -1.65% | viability [12] 100% | viability [13] 94.6% | inhibition [14] 0.605% | RAM network inhibition [15] 3.14%
90.4%: viability [6, 16]

Cc1cccc(N2CCN(C(=O)Cn3nc(Cc4ccncc4)c4ccccc4c3=O)CC2)c1C
inactive: Her2 level [2] 82% | viability [3] 83% | viability [4] 83.9% | viability [5] 75.9% | differential viability (reversal) ([6]; H69AR cells + 2 uM doxorubicin) -7.61% | inhibition [7] -5.6% | inhibition [8] 1.5% | growth inhibition [9] 1.35% | growth inhibition [10] 6.96% | viability increase [11] 1.06% | viability [12] 70.7% | viability [13] 76% | inhibition [14] 0.445% | RAM network inhibition [15] 3.21%
75.9%: viability [6, 17]
83%: viability [1]
83.5%: viability [6, 16]
